Laboratory results from PubChem BioAssay (NCATS).
Records with an inconclusive call do not appear. The source made the active and inactive calls. Unless noted, how the calls were made is not given here.

Legend:
[1] = qHTS Assay for Identifying Gametocytocidal Compounds (AID 743244; active means well fitted curve in the direction sought with a large enough effect; further: potency means the concentration at half of the fitted maximal effect;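 on max response: on the % scale 0 is the no-effect control and ±100 the full control effect; actives lower the fluorescent signal which means gametocytes are killed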); conditions: P. falciparum 3D7 stage III-V gametocytes, alamarBlue, 72 h; max response: stronger effect = lower value
Method in brief: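 A resazurin-based viability read-out was applied to mature P. falciparum gametocytes: 72 h compound treatment, then 24 h dye incubation, with falling fluorescence signalling gametocytocidal effect.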

[2] = qHTS profiling for inhibitors of Plasmodium falciparum (3D7) proliferation (AID 743322);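 further: infected erythrocytes exposed to compound for 72 h before lysis; 100% = DMSO vehicle wells and 0% = 0.29 µM artemisinin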; conditions: P. falciparum 3D7 proliferation; at 28.7 µM (top of the series) unless noted
Method in brief: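 Parasite DNA was quantified by SYBR Green I fluorescence (ex 485, em 535 nm) after overnight lysis in saponin/Triton buffer at room temperature. Cultures at 0.3% parasitemia and 2.5% hematocrit were first exposed to compound for 72 h at 37 C; signals were normalised to artemisinin (0.29 uM) and vehicle wells.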

[3] = qHTS profiling for inhibitors of Plasmodium falciparum (DD2) proliferation (AID 743323); conditions: lower = more inhibition; at 28.7 µM (top of the series) unless noted
Method in brief: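 Parasite DNA quantified by SYBR Green fluorescence (ex 485, em 535 nm) after saponin/Triton lysis and overnight dark incubation. Cultures: 0.3% parasitemia, 2.5% hematocrit, 72 h, 37 C; data scaled between DMSO and 0.29 uM artemisinin.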

Compound	max response [1]	remaining parasite growth % (stronger effect = lower value) [2]	activity, percent of control [3]	Potency [1]
COc1cc2c(cc1OC)CC(=O)N(CCCN(C)C[C@H]1Cc3cc(OC)c(OC)cc31)CC2	-6.61% (inactive)	105%	102%	–
CCC(=O)N1CCN(c2ccc(-n3c(=O)ccc4cnc5ccc(-c6cnc7ccccc7c6)cc5c43)cc2C(F)(F)F)CC1	–	4.73%	15.4%	5.26 µM (active)
CS(=O)(=O)c1ccc(C2=C(c3ccccc3)C(=O)OC2)cc1	3.44% (inactive)	–	–	–
CN1CCN2c3ncccc3Cc3ccccc3C2C1 (centres undefined)	6.21% (inactive)	–	–	–
N#Cc1c(N(CC(=O)O)CC(=O)O)sc(C(=O)O)c1CC(=O)O	-8.64% (inactive)	–	–	–
Cc1cccc(Nc2nc(N[C@@H]3CCCC[C@H]3N)ncc2C(N)=O)c1	–	0.221%	4.78%	9.35 µM (active)
CCCCc1ccc(NS(=O)(=O)c2ccc(C)c(C(=O)N3CCN(c4cccc(C)c4C)CC3)c2)cc1	17% (inactive)	37.4%	96.6%	–
COc1ccc2nc3cc(Cl)ccc3c(Nc3cc(CN4CCCC4)c(O)c(CN4CCCC4)c3)c2n1	–	-1.29%	-0.214%	–
COc1cc([C@@H]2c3cc4c(cc3[C@@H](O[C@@H]3O[C@@H]5CO[C@@H](C)O[C@@H]5[C@H](O)[C@@H]3O)[C@H]3COC(=O)[C@H]23)OCO4)cc(OC)c1O	–	51.5% [at 9.63 µM]	47.3% [at 9.63 µM]	–
CC(=O)Nc1cccc(-n2c(=O)n(C3CC3)c(=O)c3c(Nc4ccc(I)cc4F)n(C)c(=O)c(C)c32)c1	–	-2.85%	-0.291%	–
NC(=O)c1ccc(N(C(N)=O)c2c(F)cccc2F)nc1-c1ccc(F)cc1F	15.2% (inactive)	84.7%	83.3%	–
CCc1cc(-c2n[nH]c(C)c2-c2ccc3c(c2)OCCO3)c(O)cc1O	-4.02% (inactive)	99.3%	90.4%	–
CCN(CC)CCCCNc1nc2cc(Cl)c(Cl)cc2nc1-c1ccc(-c2cccs2)s1	–	0.96%	1.46%	–
Nc1ccc(-c2ccc3ncc4ccc(=O)n(-c5cccc(C(F)(F)F)c5)c4c3c2)cn1	–	-1.33%	-0.278%	0.027 µM (active)
O=C1NC(=O)C(c2cnc3ccccn23)=C1c1cn2c3c(cccc13)CN(C(=O)N1CCOCC1)CC2	–	49.3%	63.3%	–
CN(C)CCN(C)C(=O)c1ccc(NC(=O)Nc2ccc(-c3nc(N4CCOCC4)c4ccn(CC(F)(F)F)c4n3)cc2)cc1	–	-0.909%	0.114%	23.5 µM (active)
CC(C)C[C@@H](C(=O)N[C@H](C(=O)OC1CCCC1)c1ccccc1)[C@H](O)C(=O)NO	–	3.5%	9.3%	–
CCNC(=O)c1noc(-c2cc(C(C)C)c(O)cc2O)c1-c1ccc(CN2CCOCC2)cc1	–	0.155%	0.689%	0.0469 µM (active)
CC(C)CNc1ccnc(NCc2csc(-c3ccccc3)n2)n1	–	3.03%	6.76%	–
COc1ccc(CCN(C)CCCOc2ccc(S(=O)(=O)c3[nH]c4ccccc4c3C(C)C)cc2)cc1OC	–	-1%	1.03%	–
Cc1ccc(NC(=O)c2ccc(CN3CCN(C)CC3)cc2)cc1Nc1nc(-c2cccnc2)cs1	–	0.463%	5.7%	–
O=C(Nc1cccc(Cl)c1)Nc1ncc(CCNc2ncnc3ccsc23)s1	5.02% (inactive)	0.421%	4.65%	–
CC(=O)NCCC(=O)N[C@@H](CCC(N)=O)C(=O)N[C@@H](CO)C(=O)N[C@@H](CCC(N)=O)C(=O)N[C@@H](CCC(N)=O)C(=O)N[C@H](C(=O)N[C@@H](Cc1ccccc1)C(=O)N[C@]1(C)CCCCCCC=CCCC[C@@](C)(C(=O)N[C@@H](CCC(N)=O)C(=O)N[C@@H](CC(N)=O)C(N)=O)NC(=O)[C@H](CC(C)C)NC(=O)[C@H](CC(C)C)NC(=O)[C@@H](CCCNC(=N)N)NC(=O)[C@H](Cc2c[nH]c3ccccc23)NC(=O)[C@H](CC(C)C)NC(=O)[C@H](CC(N)=O)NC1=O)[C@H](C)O	–	38.2%	68.3%	–
O=C(O)Cc1cccc(OCCCN(Cc2cccc(C(F)(F)F)c2Cl)CC(c2ccccc2)c2ccccc2)c1	0.38% (inactive)	36.2%	34.1%	–
CCCCCCCCCCCCCC(=O)N[C@H](CO)[C@H](O)c1ccc([N+](=O)[O-])cc1	-2.76% (inactive)	90.4%	82.3%	–
O=C1CN2Cc3c(ccc(Cl)c3Cl)N=C2N1	–	87%	93.4%	–
CCC=CC[C@H]1C(=O)CC[C@@H]1CC(=O)OC	12% (inactive)	94.5%	93.1%	–
